Compound activity (PubChem BioAssay)
Mdm2 MdmX PPI = inhibitors of human Mdm2-MdmX association, primary screen, cell-based, luminescence, split luciferase, SaOS-2, uHTS; hit rate 3% among 330,000; Protein Mdm4 (Homo sapiens) + E3 ubiquitin-protein ligase Mdm2 (Homo sapiens), …; AID 485346, 2010; inhibition, % at 8 µM; SaOS-2 split-luciferase Mdm2/MdmX complementation;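 active = inhibition of at least 50% at 8 µM in the primary screen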
PAX8 reporter = inhibitors of PAX8-driven TPO luciferase reporter, primary screen, RMG-I cells, single concentration | SteadyGlo, 24 h | inhibition, % at 12.6 µM | hit rate 1.2% among 360,000 | AID 652154, 2013;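 active = mean replicate inhibition at least 60% with every replicate also reaching 60%; inconclusive = only one of the two criteria is met; inactive = mean below 60% and not all replicates reaching 60%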;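 also: luciferase light reporting Pax8 driven TPO promoter activity; plate controls were median of neutral control wells for no effect and mitoxantrone controls for full effect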
Beta cell apopt = inhibitors of cytokine-induced beta cell apoptosis, primary screen, luminescence | INS-1E cytokine-induced death, ATP luminescence, 48 h; percent of positive-control rescue, neutral wells zero | protection from apoptosis, % (test concentration not listed) | hit rate 0.8% among 300,000;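 active = Every replicate reaches about 75%, or at least half do and their mean reaches it too, limit read from the data; inconclusive = At least half of replicates reach the limit but their mean does not; inactive = Under half of replicates reach the limit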;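 also: 0% = cytokine-treated negative control wells and 100% = positive control rescue; higher means more ATP so stronger rescue from cytokine killing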
Shn3 3UTR inh = reduction of Shn3 3'UTR firefly luciferase signal, primary screen, Schnurri-3 inhibitor project, cell-based, Clone20 osteoblasts, set 2 | Clone20 osteoblast Shn3 3'UTR firefly luciferase, 24 h | inhibition, % at 12.5 µM | hit rate 0.52% among 360,000;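 active = mean inhibition of at least 75% with every replicate also reaching 75%; inconclusive = mean inhibition at least 75% but some replicate below; inactive = mean inhibition below 75%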;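 also: 0% = median of neutral control wells and 100% = pilot-screen positive control compound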
CSC inhib = cancer stem cell viability inhibitors, primary screen, luminescence; cancer stem cell-like cells viability; inhibition, % at 7.5 µM; hit rate 1.1% among 300,000; in the data active = inhibition above about 75%; inconclusive = no clear call, values can overlap the other calls; tested in HMLE shEcad cells
Gli-Sufu antag = Gli-Sufu pathway antagonists, primary screen, luciferase luminescence, Sufu-KO-LIGHT cells, uHTS; Sufu-KO-LIGHT fibroblasts, Gli luciferase reporter luminescence; AID 588413, 2011; inhibition, % at 5 µM; hit rate 0.74% among 340,000;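 active = inhibition above about 55%, limit read from the data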;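 also: 0% = DMSO-treated cells and 100% = wells with medium but no cells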
Mdm2 MdmX conf = Mdm2-MdmX complex disruptors, retested hits, confirmation, luminescence, single concentration; shares compounds with Mdm2 MdmX PPI; Mdm2-MdmX binding, luminescent assay; inhibition, % at 8 µM; hit rate 55% among 10,000; AID 489028, 2010; in the data active = inhibition above about 40%
FLuc counter = full-length luciferase signal inhibition, confirmation, counter-screen for Mdm2/MdmX interaction inhibitor project, cell-based, single concentration, SaOS-2; inhibition, % at 8 µM; shares compounds with Mdm2 MdmX PPI; SaOS-2 full-length luciferase counterscreen, luminescence; hit rate 77% among 6,200;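 active = mean inhibition at 8 µM reaching about 37%, which flags the compound as non-specific, limit read from the data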;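 also: p53-null SaOS-2 cells with luciferase driven by a doxycycline-inducible promoter; compound on cells about two nights before reading with doxycycline added after day one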
An asterisk follows results filed as active; ? = inconclusive; . = not tested or not shown. Compounds with a hit are over-represented: about 4% of the library has one in this group of screens.

SMILES	Mdm2 MdmX PPI	PAX8 reporter	Beta cell apopt	Shn3 3UTR inh	CSC inhib	Gli-Sufu antag	Mdm2 MdmX conf	FLuc counter
CC(=O)N(C)C1=C(N2CCOCC2)C(=O)c2ccccc2C1=O	82.2*	.	125.2*	77.5	.	23.2	85.7*	48.3*
CO[C@H]1CN(C)C(=O)c2ccc(NS(=O)(=O)c3ccccc3C)cc2OC[C@H](C)N(C)C[C@H]1C	.	0.7	.	.	.	.	.	.
Cc1ccc(CSc2nccc(-c3c(C)nc4ccccn34)n2)cc1	66.1*	3.6	7.9	78.9	52.9	.	45.9*	52.7*
COc1ccc(O)c(/C=N/Nc2nc(Nc3ccccc3)nc(-n3nc(C)cc3C)n2)c1	75.1*	.	96.0*	64.8	92.4*	16.2	43.8*	83.8*
Cc1c(Cl)cccc1NC(=S)N1CCN(Cc2ccc3c(c2)OCO3)CC1	6.8	20.8	-5.7	9.1	0.8	14.1	.	.
O=C(Nc1ccc([N+](=O)[O-])cc1)c1nc[nH]c1C(=O)NC1CCCCC1	66.6*	10.9	62.8	38.7	16.6	-9.9	19.4	.
CCNC(=O)C[C@@H]1CC[C@H]2[C@H](COc3ccc(NC(=O)Nc4cccc(C)c4)cc3C(=O)N2C)O1	.	15.9	.	.	.	.	.	.
CCOC(=O)C1=C(CC)OC(N)=C(C#N)C1c1cccs1 (stereo unspecified)	5.0	.	-5.0	-2.7	11.7	-9.9	.	.
COc1ccc(C2CC(c3ccccc3)=NN2C(=S)Nc2ccccc2)cc1 (stereo unspecified)	27.7	0.9	5.1	59.0	2.4	10.0	.	.
C[C@H](CO)N1C[C@H](C)[C@@H](CN(C)S(=O)(=O)c2ccc(F)cc2)Oc2c(NS(=O)(=O)c3ccc(Cl)cc3)cccc2C1=O	.	-3.0	.	.	.	.	.	.
CN(C)C(=O)[C@H]1[C@H](CO)[C@H]2Cn3c(ccc(-c4ccccc4F)c3=O)[C@@H]1N2C(=O)c1cccnc1	.	2.4	.	.	.	.	.	.
C/C(=N\NC(=O)c1ccccc1O)C1CC1	52.4*	14.5	9.7	-0.3	-3.5	-7.3	16.8	.
CCCCn1c(=N)n(CC(=O)c2ccc([N+](=O)[O-])cc2)c2ccccc21	54.9*	-2.2	3.7	.	-9.1	.	15.5	.
O=C1C(Cc2ccccc2)Nc2ncnc(N3CCc4ccccc4C3)c2N1Cc1ccc(Cl)cc1 (stereo unspecified)	56.0*	.	17.1	6.6	67.0	-3.5	49.1*	57.3*
CCOC(=O)C(=CNc1nc(-c2ccccc2)c(C(=O)Nc2ccc(-c3ccccc3)cc2)s1)C(=O)OCC	70.7*	-8.2	.	28.3	6.4	13.2	14.8	.
COc1ccc(CN(C)C[C@@H]2Oc3ccc(NS(=O)(=O)c4ccc(F)cc4)cc3CC(=O)N([C@@H](C)CO)C[C@H]2C)cc1	.	-3.3	.	.	.	.	.	.
CCOc1cc(/C=N/N=C(\N)c2nonc2N)cc(Br)c1OCc1cccc2ccccc12	69.1*	24.0	24.3	5.3	15.1	-12.3	59.4*	33.4
O=C(N=Nc1c(O)[nH]c2ccccc12)c1cccs1	-138.7	-39.8	10.3	-59.8	17.7	-107.0	.	.
COc1ccc(-n2ncc3c(N4CCCCC4)ncnc32)cc1	87.1*	.	14.5	82.1	-0.5	55.9*	85.7*	73.0*
C[C@@H]1CN([C@@H](C)CO)C(=O)c2cc(NC(=O)CCC(F)(F)F)ccc2O[C@@H](C)CCCCO[C@H]1CN(C)S(=O)(=O)c1ccc(F)cc1	.	-8.6	.	.	.	.	.	.
Cn1ncc(SCc2ccccc2)c(Cl)c1=O	52.4*	23.0	5.6	52.7	-7.3	8.5	18.5	.
CC[n+]1c(C)sc2c(C)cc(C)cc21	-0.3	.	-20.3	5.5	2.6	2.5	.	.
O=C(CSc1nnc(-c2ccccc2)c(-c2ccccc2)n1)NCc1ccco1	-5.6	.	-7.1	6.0	-1.2	-3.2	.	.
CC(=O)NC(=S)Nc1ccc(NC(=S)NC(=O)/C=C/c2ccco2)cc1	73.5*	25.3	20.9	-8.6	5.6	8.2	64.8*	35.0
CCCCN(C)CC(O)Cn1cc(/C=C/C(=O)c2ccc(OCC)cc2)c2ccccc21 (stereo unspecified)	69.2*	.	8.6	.	99.2*	.	19.1	.
SMILES	Mdm2 MdmX PPI	PAX8 reporter	Beta cell apopt	Shn3 3UTR inh	CSC inhib	Gli-Sufu antag	Mdm2 MdmX conf	FLuc counter
COc1ccc2nc(C)cc(N/N=C/c3ccccc3)c2c1	100.4*	.	96.1*	19.3	96.9*	16.4	25.6	.
Cc1ccc(S(=O)(=O)CCC(=O)NCCN2C(=O)S/C(=C\c3ccccc3)C2=O)cc1	4.8	12.0	-10.5	-2.2	-17.1	4.7	.	.
FC(F)(F)c1cc(CCN2CCNC[C@@H]2CC2CCCCC2)cc(C(F)(F)F)c1	99.6*	11.3	2.5	3.2	.	-9.6	19.4	.
CN1C(=O)c2cccc3c(S(=O)(=O)Nc4ccccc4F)ccc1c23	51.1*	-6.4	-2.2	-13.4	8.4	14.4	18.6	.
CC(=O)NC(c1ccco1)c1ccc2cccnc2c1O (stereo unspecified)	71.7*	.	90.2*	73.6	-1.0	-9.8	54.5*	27.7
COc1ccc(Br)cc1S(=O)(=O)N1CCCC1	10.4	5.3	-1.6	-0.5	4.4	-23.8	.	.
COc1ccc2cc3cc(C(=O)N4CCN(c5ccccc5)CC4)oc3nc2c1	21.3	.	-1.8	9.6	-6.5	19.7	.	.
CCC(=O)N1C[C@@H](C)[C@H](OC)CN(C)C(=O)c2cc(NS(=O)(=O)CC)ccc2OC[C@@H]1C	.	2.2	.	.	.	.	.	.
O=C(NCC[C@@H]1CC[C@@H](NS(=O)(=O)c2ccc(F)cc2)[C@@H](CO)O1)Nc1ccc(Cl)cc1	.	-22.1	.	.	.	.	.	.
COc1ccc(NC(=O)Cn2nnc(C(=O)Nc3ccc(F)c(Cl)c3)c2N)cc1OC	66.0*	3.0	.	10.9	-4.8	11.6	31.3	.
CC1=CC(=Nc2c(C)n(C)n(-c3ccccc3)c2=O)C=C(C)C1=O	77.4*	6.0	.	-2.6	12.3	31.7	26.3	.
C[C@H](CO)N1C[C@H](C)[C@@H](CN(C)C(=O)Nc2ccc(F)cc2)OCCCC[C@H](C)Oc2ccc(NC(=O)Nc3ccc(C(F)(F)F)cc3)cc2C1=O	.	39.3	.	.	.	.	.	.
C[C@@H]1CN([C@H](C)CO)C(=O)c2cccc(NS(=O)(=O)c3cccs3)c2O[C@H]1CN(C)C(=O)Nc1ccc(F)cc1	.	-35.3	.	.	.	.	.	.
Cc1ccc(S(=O)(=O)c2nc(S(C)(=O)=O)sc2N2CCCCC2C)cc1 (stereo unspecified)	57.3*	56.9	0.5	2.7	-7.2	1.3	41.4*	39.8*
O=C(C[C@@H]1CC[C@H]2[C@@H](COC[C@@H](O)CN2C(=O)c2ccc(F)cc2)O1)Nc1ccc(-c2ccccc2)cc1	.	26.9	.	.	.	.	.	.
